Data: PubChem BioAssay (EPA / NIEHS)
The source made the active and inactive calls. The calls were made as follows: active = hit-call score of the fitted dose curve at least 0.9, where 1 is the maximum; inactive = score below 0.9.

How the values were obtained:
[1] = Tanguay_ZF_120hpf_MO24: Oregon State University Tanguay Lab 24 Hour Post-fertilization zebrafish Assay for Mortality (AID 2284389)
Procedure, shortened: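 Dechorionated wild-type zebrafish embryos, 1 per well, statically exposed from 6 hpf at 28C, 0.64% DMSO final. Mortality scored as binary present/absent at 24 hpf by brightfield microscopy, relative to DMSO.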

[2] = Tanguay_ZF_120hpf_DP24: Oregon State University Tanguay Lab 24 Hour Post-fertilization zebrafish Assay for Delayed Development (AID 2284390)
Procedure, shortened: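 Dechorionated 5D wild-type zebrafish embryos exposed statically from 6 hpf, one per well, 0.64% DMSO final, 28 C, sealed and dark. Developmental progression scored at 24 hpf by brightfield as binary present/absent; dead embryos excluded.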

[3] = Tanguay_ZF_120hpf_CRAN: Oregon State University Tanguay Lab 120 Hour Post-fertilization zebrafish Assay for Craniofacial Malformation (AID 2284397)
Procedure, shortened: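 Dechorionated Tropical 5D wild-type zebrafish embryos, one per well, were statically exposed from 6 to 120 hpf at 28C in 0.64% DMSO, with 5uM trimethyltin chloride as positive control. Craniofacial malformation was scored present/absent by brightfield microscopy, relative to DMSO.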

[4] = Tanguay_ZF_120hpf_MORT: Oregon State University Tanguay Lab 120 Hour Post-fertilization zebrafish Assay for Mortality (AID 2284399)
Procedure, shortened: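 Dechorionated wild-type Tropical 5D zebrafish embryos, one per well from 6 hpf, static exposure to 120 hpf at 28C in sealed dark plates, 0.64% DMSO final. Mortality scored as binary by brightfield at 24 and 120 hpf.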

[5] = Tanguay_ZF_120hpf_EDEM: Oregon State University Tanguay Lab 120 Hour Post-fertilization zebrafish Assay for Edema Malformation (AID 2284400)
Procedure, shortened: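 Dechorionated Tropical 5D wild-type embryos, one per well, statically exposed from 6 to 120 hpf at 28C in 0.64% DMSO. Edema scored present/absent by brightfield microscopy at 120 hpf; dead embryos not scored; fit versus DMSO.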

[6] = Tanguay_ZF_120hpf_BRN: Oregon State University Tanguay Lab 120 Hour Post-fertilization zebrafish Assay for Brain Region Malformation (AID 2284402)
Procedure, shortened: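 Dechorionated wild-type Tropical 5D zebrafish embryos exposed statically from 6 to 120 hpf at 28C, one per well, 0.64% DMSO final. Brain malformation scored at 120 hpf by brightfield as present/absent; dead embryos not scored.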

[7] = Tanguay_ZF_120hpf_TCHR: Oregon State University Tanguay Lab 120 Hour Post-fertilization zebrafish Assay for Touch Responsive (AID 2284403)
Procedure, shortened: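 Dechorionated Tropical 5D wild-type zebrafish embryos, one per well from 6 hpf, were statically exposed to 120 hpf at 28 °C (0.64% DMSO). Touch response was scored present/absent at 120 hpf and not scored in dead larvae.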

[8] = CCTE_Padilla_ZF_Score.Craniofacial: CCTE's 144 Hour Post-fertilization zebrafish Assay Score for Craniofacial Malformation, Padilla Lab (AID 2284405)
Procedure, shortened: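 Wild-type zebrafish embryos (with chorions), one per well in 10% Hanks', were dosed at 6–8 hpf in sealed plates and kept at 26C. They were rinsed at 5 dpf. At 6 dpf two blinded assessors scored craniofacial malformations by brightfield stereomicroscopy.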

[9] = CCTE_Padilla_ZF_Score.General: CCTE's 144 Hour Post-fertilization zebrafish Assay Score for General Malformation, Padilla Lab (AID 2284411)
Procedure, shortened: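 Wild-type zebrafish embryos were plated singly at 6-8 hpf in 10% Hanks' and exposed in sealed wells at 26C until rinsed on 5 dpf. At 6 dpf two blinded assessors scored mortality, hatching and malformations by stereomicroscopy; gain-of-signal versus DMSO.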

[10] = CCTE_Padilla_ZF_Score.Tail: CCTE's 144 Hour Post-fertilization zebrafish Assay Score for Tail Malformation, Padilla Lab (AID 2284414)
Procedure, shortened: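 Wild-type zebrafish embryos, one per well in 200 uL 10% Hanks', dosed at 6-8 hpf, sealed, and kept at 26 C on a 14:10 h light cycle. Chemical was rinsed out at 5 dpf. Blinded brightfield scoring of tail defects followed at 6 dpf.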

[11] = CCTE_Padilla_ZF_Score.Blood_pooling: CCTE's 144 Hour Post-fertilization zebrafish Assay Score for Blood Pooling, Padilla Lab (AID 2284415)
Procedure, shortened: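 Wild-type outbred zebrafish embryos, one per well in 10% Hanks', exposed from 6–8 hpf in sealed plates at 26C on 14:10 h light:dark, rinsed at 5 dpf. Blinded stereomicroscope scoring of blood pooling at 6 dpf; gain-of-signal versus DMSO.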

[12] = CCTE_Padilla_ZF_Score.Any: CCTE's 144 Hour Post-fertilization zebrafish Assay Score for Any Mortality or Malformation, Padilla Lab (AID 2284416)
Procedure, shortened: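 Wild-type zebrafish embryos with chorions, one per well in 10% Hanks' from 6–8 hpf, dosed in sealed plates at 26 C, 14:10 h light:dark; rinsed at 5 dpf; blinded scoring at 6 dpf for death or malformation, versus DMSO.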

[13] = Tanguay_ZF_120hpf_AXIS: Oregon State University Tanguay Lab 120 Hour Post-fertilization zebrafish Assay for Axial Malformation (AID 2284398)
Procedure, shortened: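 Dechorionated 5D wild-type zebrafish embryos exposed statically, one per well, from 6 to 120 hpf at 28C, 0.64% DMSO. Axial malformation scored as present/absent by brightfield microscopy at 120 hpf; dead embryos not scored.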

[14] = Tanguay_ZF_120hpf_ANY: Oregon State University Tanguay Lab 120 Hour Post-fertilization zebrafish Assay for Any Mortality and Malformation (AID 2284404)
Procedure, shortened: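 Dechorionated Tropical 5D wild-type embryos, one per well from 6 hpf, static exposure in sealed, dark plates at 28C until 120 hpf, 0.64% DMSO final. Brightfield scoring of mortality and malformations as binary presence/absence, pooling 13 morphology endpoints.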

[15] = CCTE_Padilla_ZF_Score.Swim_bladder: CCTE's 144 Hour Post-fertilization zebrafish Assay Score for Swim Bladder Malformation, Padilla Lab (AID 2284408)
Procedure, shortened: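 Wild-type zebrafish embryos, one per well in 10% Hanks', dosed at 6–8 hpf, sealed, reared at 26C and rinsed at 5 dpf. Blinded assessors scored uninflated swim bladder by stereomicroscopy at 6 dpf, relative to DMSO.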

[16] = CCTE_Padilla_ZF_Score.Position: CCTE's 144 Hour Post-fertilization zebrafish Assay Score for Position, Padilla Lab (AID 2284409)
Procedure, shortened: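 Wild-type zebrafish embryos (with chorions) exposed singly from 6–8 hpf in sealed wells of Hanks' solution at 26C, rinsed at 5 dpf. At 6 dpf, blinded assessors scored abnormal water-column position by brightfield stereomicroscopy, relative to DMSO.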

[17] = CCTE_Padilla_ZF_Score.Living: CCTE's 144 Hour Post-fertilization zebrafish Assay Score for Viability, Padilla Lab (AID 2284410);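 also: larval death at 6 dpf judged by absent heartbeat or coagulation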
Procedure, shortened: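 Wild-type zebrafish embryos were exposed singly from 6–8 hpf in sealed wells of Hanks' solution at 26C, then rinsed at 5 dpf. At 6 dpf, blinded assessors scored mortality (no heartbeat or coagulation) by stereomicroscopy, fitted against DMSO.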

[18] = CCTE_Padilla_ZF_Score.Edema: CCTE's 144 Hour Post-fertilization zebrafish Assay Score for Edema Malformation, Padilla Lab (AID 2284406)
Procedure, shortened: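 Wild-type zebrafish embryos, one per well in Hanks' solution, dosed at 6-8 hpf, sealed and reared at 26C on a 14:10 h cycle; rinsed on 5 dpf. At 6 dpf, blinded assessors scored edema by stereomicroscopy.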

[19] = CCTE_Padilla_ZF_Score.Spine: CCTE's 144 Hour Post-fertilization zebrafish Assay Score for Spine Malformation, Padilla Lab (AID 2284407)
Procedure, shortened: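 Wild-type zebrafish embryos, one per well in Hanks' solution, dosed at 6–8 hpf in sealed plates at 26C, 14:10 h light:dark; rinsed at 5 dpf. Two blinded assessors scored spinal defects by stereomicroscopy at 6 dpf; fitted versus DMSO.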

Measured: AC50

FC(F)(F)C(F)(F)C(F)(F)C(F)(F)C(F)(F)C(F)(F)C(F)(F)C(F)(F)CCS
inactive: [1] | [2] | [3] | [4] | [5] | [6] | [7] | [8] | [9] | [10] | [11] | [12]

O=C(O)C(F)(F)C(F)(F)C(F)(F)C(F)(F)C(F)(F)C(F)(F)C(F)(F)C(F)(F)C(F)(F)C(F)(F)C(F)(F)C(F)(F)C(F)(F)F
inactive: [1] | [13] | [4] | [5] | [6] | [7] | [8] | [9] | [10] | [11] | [12]

NC(=O)C(F)(F)C(F)(F)C(F)(F)C(F)(F)F
inactive: [1] | [4] | [5] | [6] | [7] | [14] | [8] | [15] | [16] | [17] | [9] | [10] | [11] | [12]

OCC(F)(F)C(F)(F)C(F)(F)F
inactive: [1] | [4] | [5] | [6] | [7] | [14] | [8] | [18] | [19] | [9] | [10] | [11] | [12]

C=CC(F)(F)C(F)(F)C(F)(F)C(F)(F)C(F)(F)C(F)(F)C(F)(F)C(F)(F)F
inactive: [1] | [13] | [4] | [5] | [6] | [7] | [8] | [9] | [10] | [11] | [12]

C=C(C)C(=O)OCCC(F)(F)C(F)(F)C(F)(F)C(F)(F)C(F)(C(F)(F)F)C(F)(F)F
inactive: [1] | [13] | [4] | [5] | [6] | [7] | [8] | [18] | [19] | [15] | [16] | [9] | [10] | [11] | [12]

O=C(O)C(F)(F)C(F)(F)F
inactive: [1] | [2] | [4] | [5] | [6] | [7] | [8] | [19] | [9] | [10] | [11] | [12]

O=C(O)C=C(C(F)(F)F)C(F)(F)F
inactive: [1] | [4] | [5] | [6] | [7] | [14] | [8] | [9] | [10] | [11] | [12]

FC(F)(F)C(F)(F)C(F)(F)N(C(F)(F)C(F)(F)C(F)(F)F)C(F)(F)C(F)(F)C(F)(F)F
inactive: [1] | [2] | [4] | [5] | [6] | [7] | [8] | [15] | [16] | [9] | [10] | [11] | [12]

CCCCCCCCC(F)(F)C(F)(F)C(F)(F)C(F)(F)C(F)(F)C(F)(F)F
inactive: [1] | [3] | [4] | [5] | [6] | [7] | [14] | [8] | [19] | [17] | [9] | [10] | [11] | [12]

FC(F)(F)C(F)(F)C(F)(F)C(F)(F)C(F)(F)C(F)(F)C(F)(F)C(F)(F)F
inactive: [1] | [4] | [5] | [6] | [7] | [8] | [18] | [9] | [10] | [11] | [12]

FC(F)(F)C(F)(F)C(F)(F)C(F)(F)C(F)(F)CCI
active: [9] 54.7 µM | [12] 31.9 µM
inactive: [1] | [3] | [4] | [5] | [6] | [7] | [8] | [16] | [17] | [10] | [11]

OCCCC(F)(F)C(F)(F)C(F)(F)C(F)(F)C(F)(F)C(F)(F)C(F)(F)F
active: [18] 36.4 µM | [12] 38.7 µM
inactive: [1] | [13] | [4] | [5] | [6] | [7] | [8] | [9] | [10] | [11]

O=S(=O)(O)C(F)(F)C(F)(F)C(F)(F)C(F)(F)C(F)(F)C(F)(F)C(F)(F)F
inactive: [1] | [2] | [4]
active: [3] 33.4 µM | [5] 46.3 µM | [6] 52.4 µM | [7] 43.2 µM | [8] 65.3 µM | [15] 21.3 µM | [17] 71 µM | [9] 16.6 µM | [10] 31.2 µM | [11] 63.4 µM | [12] 21.3 µM

C=C(C)C(=O)OCC(F)(F)C(F)(F)C(F)(F)F
inactive: [1] | [2] | [4] | [5] | [6] | [7] | [14] | [8] | [15] | [9] | [10] | [11] | [12]

CCO[Si](CCC(F)(F)C(F)(F)C(F)(F)C(F)(F)C(F)(F)C(F)(F)F)(OCC)OCC
inactive: [1] | [13] | [4] | [5] | [6] | [7] | [14] | [8] | [9] | [10] | [11] | [12]

Cc1ccc(S(=O)(=O)OCC(F)(F)C(F)(F)C(F)(F)C(F)(F)C(F)(F)C(F)F)cc1
inactive: [1] | [3] | [4] | [5] | [6] | [7] | [8] | [10] | [11]
active: [9] 8.85 µM | [12] 22.9 µM

OCCCC(F)(F)C(F)(F)C(F)(F)F
inactive: [1] | [4] | [5] | [6] | [7] | [8] | [18] | [17] | [9] | [10] | [11] | [12]

COC(=O)CCC(F)(F)C(F)(F)C(F)(F)C(F)(F)F
inactive: [1] | [4] | [5] | [6] | [7] | [14]

C=CC(F)(F)C(F)(F)C(F)(F)C(F)(F)C(F)(F)C(F)(F)C(F)(F)C(F)(F)C=C
inactive: [1] | [3] | [4] | [5] | [6] | [7]

OCC(F)(F)C(F)(F)C(F)(F)C(F)F
inactive: [1] | [4] | [5] | [6] | [7] | [8] | [19] | [16] | [9] | [10] | [11] | [12]

O=C(O)C(F)(F)C(F)(F)C(F)(F)C(F)(F)C(F)(F)C(F)(F)C(F)(F)C(F)(F)C(F)(F)C(F)F
active: [4] 37 µM | [18] 14.9 µM | [9] 15.8 µM | [12] 15 µM
inactive: [1] | [5] | [6] | [7] | [8] | [19] | [16] | [10] | [11]

O=C(O)C(F)(OC(F)(F)C(F)(OC(F)(F)C(F)(OC(F)(F)C(F)(F)C(F)(F)F)C(F)(F)F)C(F)(F)F)C(F)(F)F (stereo not drawn)
inactive: [1] | [13] | [4] | [5] | [6] | [7] | [8] | [9] | [10] | [11] | [12]

O=C(O)C(F)(F)C(F)(F)OC(F)(F)F
inactive: [1] | [13] | [4] | [5] | [6] | [7] | [8] | [9] | [10] | [11] | [12]
